POLH inh: inhibitors of human DNA polymerase eta. 1.2% of 390,000 active. recombinant Pol eta, fluorescent DNA replication assay. AID 588591. Potency, µM (doses to about 114 µM), for inactives: at the highest dose activity change, negative = inhibition, usual class: inhibitors. Q9Y253; further: on the % scale 0 is the no-effect control and ±100 the full control effect
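Pol eta at 10 nM preincubated with compounds 15 min at room temperature; reaction started with fluorescent substrate (50 nM final) and read kinetically at 0 and 10 min.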
POLB inh: DNA polymerase beta (human) inhibition; P06746; Pol beta primer extension/strand displacement, fluorescence kinetic; Potency, µM (titrated, usually from 114 µM), for the others: at the highest dose activity change, negative = inhibition, hits mostly inhibitors; 1.3% of 340,000 active; AID 485314; further: on the % scale 0 is the no-effect control and ±100 the full control effect
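10 nM enzyme + cpd, 15 min RT; start with substrate 50 nM final; read 0 min and after 10 min RT. Corrected, normalized data; 4-parameter Hill curve fit.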
FEN1 inhibitor: human FEN1 inhibition; P39748; Recombinant FEN1 flap cleavage, fluorescence, 15 min; Potency, µM (highest dose often 114 µM), for the others: at the top dose activity change, negative = inhibition, hits mostly inhibitors; 0.35% of 390,000 active; further: on the % scale 0 is the no-effect control and ±100 the full control effect; nearly all actives have a fitted effect of over 65% in size
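In this screen, 50 nM flap DNA substrate was added to 10 nM FEN1 pretreated with compound for 15 min at room temperature; cleavage was followed with reads at 0 and 15 min, and Hill fitting gave concentration–response parameters.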
Pol iota inh: DNA polymerase iota (human) inhibition. Q9UNA4. Pol iota fluorescent replication assay, 10 min. Potency, µM (top dose mostly 115 µM), for the others: top-dose activity, negative = inhibition, hits mostly inhibitors. 1% of 390,000 active
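Fluorescent replication assay read twice, at 0 min and 10 min after adding 50 nM (final) substrate. Enzyme (10 nM) and compounds were first incubated 15 min at room temperature; enzyme-free buffer wells were negative controls.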
Pol kappa inh: DNA polymerase kappa (human) inhibition. Q9UBT6. purified Pol kappa, fluorescent DNA synthesis assay, 10 min. Potency, µM (titrated, usually from 107 µM), inactives show at the top dose activity, negative = inhibition, actives largely listed as inhibitors. 0.53% of 400,000 active; further: on the % scale 0 is the no-effect control and ±100 the full control effect
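10 nM Pol kappa preincubated 15 min at room temperature with compounds, then reaction started with substrate at 50 nM final. Fluorescence read kinetically at 0 and 10 min; buffer-only wells served as negative control.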
WRN helicase inh: blocks human WRN helicase | Q14191 | WRN helicase unwinding, fluorescent forked duplex, kinetic | Potency, µM (titrated, usually from 114 µM), for inactives: at the highest dose activity change, negative = inhibition, hits mostly inhibitors | 0.46% of 360,000 active; further: on the % scale 0 is the no-effect control and ±100 the full control effect; nearly all actives have a fitted effect of over 55% in size
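Screening of the MLSMR collection measured strand separation of a quenched forked DNA duplex (100 nM) by 20 nM WRN with 2 mM ATP, all final. Compounds were preincubated with enzyme 15 min at room temperature.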
* = called active by the depositor; ? = inconclusive; . = no result shown; ! = repeats disagree; [ ] = dose if it differs, or a comment. A selection: hits, their analogues and other compounds. The true share with any hit is near 2.4%. The call rests on the fitted dose curve; in most records, active means well fitted curve in the direction sought with a large enough effect; inconclusive means small, poorly fitted or top-dose-only effect, or another doubt; inactive means no such curve, though single readings can be large; an effect the other way counts as inactive or inconclusive. Potency means the concentration at half of the fitted maximal effect.

SMILES	POLH inh	POLB inh	FEN1 inhibitor	Pol iota inh	Pol kappa inh	WRN helicase inh
CCC[N+](C)(C)c1ccc(/C=C/c2ccnc3ccccc23)cc1	.	.	32µM*	?	?	.
CN(C)CCCN(C(=O)c1ccc(S(=O)(=O)N(C)C2CCCCC2)cc1)c1nc2ccc(F)cc2s1	-16%	4%	?	8%	-10%	1%
COc1ccc(-n2c(=O)c3c4c(sc3n(Cc3ccc(C)cc3C)c2=O)CCC4)c(OC)c1	-5%	3%	3%	-9%	-14%	.
S=Cc1nc2ccccc2[nH]1	.	.	-4%	43%	7%	.
COc1ccc(NC(=O)c2ccco2)cc1NC(=O)COc1ccc(Cl)cc1C	79µM*	?	-9%	-4%	-11%	.
CCOc1cc(/C=C2\N=C(SCC)SC2=O)cc([N+](=O)[O-])c1OC(C)=O	45µM*	16µM*	?	?	?	-22%
CCCN(CC(=O)Nc1ccccc1C)C(=O)Cc1coc2cc(C)ccc12	?	40µM*	1%	?	-15%	-29%
CC(=O)Nc1ccn(C2OC(C(COC(C)=O)NC(=O)C(Cc3ccccc3)NC(=O)OC(C)(C)C)C(OC(C)=O)C2OC(C)=O)c(=O)n1 (configuration not stated)	.	.	-5%	11%	-3%	.
O=C(NCc1ccccc1Br)C1CCCN(C(=O)N2CCOc3ccccc32)C1 (configuration not stated)	0%	-1%	-3%	-2%	-2%	.
O=C(COc1ccc(-c2ccccc2)cc1)NNC(=O)Nc1ccc(F)cc1F	?	8.9µM*	2%	12%	-2%	-16%
O=C(/C=C/c1ccco1)Nc1nc(-c2ccccc2)cs1	-6%	0%	3%	31%	2%	-22%
COc1ccc2cc3cc(C(=O)Nc4ccccc4C)oc3nc2c1	-2%	0%	10%	-15%	3%	.
O=c1cc(CN2CCN(c3ccc(O)cc3)CC2)nc2scc(-c3ccccc3)n12	-18%	11µM*	7%	?	-20%	-14%
CC1CC1C(=O)OCC(=O)Nc1ccc2[nH]c(=O)[nH]c2c1 (configuration not stated)	50µM*	25µM*	-32%	40µM*	-22%	-21%[57.1 µM]
Cc1cccc(-c2nc(SCC(=O)Nc3cccc(C(F)(F)F)c3)n3[nH]c(=O)cc3n2)c1	-19%	40µM*	-21%	?	-26%	.
Nc1nonc1-c1nc2ccccc2n1CC(=O)Nc1ccccc1C(=O)O	-6%	-1%	2%	8%	-15%	.
O=C(COc1ccc(/C=N/NC(=O)c2cccnc2)cc1)Nc1ccccc1	?	32µM*	1%	49%	-1%	-26%
Nn1c(SCC(=O)NC(=O)NCc2ccco2)nnc1-c1ccc(OC(F)F)cc1	8.9µM*	?	-8%	?	?	-4%[11.6 µM]
COc1ccc(-n2c(NC(=O)c3ccc(Br)o3)c(C#N)c3nc4ccccc4nc32)cc1	.	32µM*	.	.	.	.
CC1(C)CC(=O)C(C(C2=C(O)CC(C)(C)CC2=O)c2ccc(Br)s2)C(=O)C1 (configuration not stated)	-3%	-1%	-13%	?	-3%	22µM*
Cc1ccc(-c2nc(=Nc3ccccc3)sn2-c2ccccc2)cc1	.	.	14%	14%	-2%	.
CN(C)C(=O)CCc1nc2sc3c(c2c(=O)[nH]1)CCCC3	-15%	-1%	-1%	-7%	-5%	-7%
Cc1nc2c(c(=O)n1Cc1ccccc1Cl)c1nc3ccccc3nc1n2Cc1ccco1	.	20µM*	.	.	.	.
Cc1cccc(OCC(=O)NCC(=O)N=Nc2c(O)[nH]c3ccc([N+](=O)[O-])cc23)c1	?	45µM*	1%	57%	-10%	-5%
O=C(NCc1cccnc1)c1nn(-c2ccc(F)cc2)nc1CO	-10%	-4%	0%	20%	-15%	.
SMILES	POLH inh	POLB inh	FEN1 inhibitor	Pol iota inh	Pol kappa inh	WRN helicase inh
C=CCn1c(SCC(=O)c2ccc(O)c(O)c2)nnc1-c1cccc(OC)c1	11µM*	.	-5%	?	32µM*	?
O=C(N/N=C/c1ccoc1)c1cc(Br)ccc1O	?	20µM*	-5%	89µM*	?	-24%
O=c1ccc(NS(=O)(=O)c2ccccc2Cl)cn1Cc1ccc(Cl)c(Cl)c1	-7%	-23%	71µM*	-24%	-3%	2%
CCc1ccccc1N1CC(c2nnc(NC(=O)c3ccco3)s2)CC1=O (configuration not stated)	8%	-20%	4%	-30%	-3%	.
CCn1c(SCC(=O)c2ccc(CNC(C)=O)o2)nnc1-c1cccs1	?	45µM*	5%	?	-28%	-15%[57.1 µM]
COc1cccc(Nc2ncc3nc(-c4ccccc4)c(=O)n(Cc4cccs4)c3n2)c1	.	.	.	.	-2%[60.1 µM]	.
COc1ccc(/C=C/C(=O)NCc2ccccn2)cc1	-7%	33%	2%	10%	-8%	-2%
COc1ccc(NC(=O)/C(C#N)=C\c2ccc(-c3cccc(C(=O)O)c3C)o2)cc1	22µM*	7.9µM*	4%	?	?	3%[11.6 µM]
O=C(Cc1ccccc1)Nc1ccc(C(=O)Nc2ccc(O)cc2)cc1	-22%	-17%	6%	19%	-5%	-12%
O=C1c2ccccc2C(=O)N1CCc1csc(NNc2nc(CCN3C(=O)c4ccccc4C3=O)cs2)n1	?	25µM*	-14%	?	89µM*	-31%
CNc1ccc(Br)cc(C(=O)/C=C/c2cccc(Cl)c2Cl)c1=O	45µM*	14µM*	?	6.3µM*	45µM*	-9%[11.6 µM]
CCOc1ccc(S(=O)(=O)NCc2cccn2Cc2cccc(C)c2)cc1	-16%	-6%	-14%	34%	-5%[60.1 µM]	.
COc1ccccc1NS(=O)(=O)c1cc(NC(=O)c2ccc(NC(C)=O)cc2)ccc1N1CCOCC1	-25%	.	-2%	13%	-4%	-20%
Cc1oc(C)c2c(=O)cc(-c3ccc4c(c3)OCO4)cc(OC(=O)c3ccccc3Cl)c12	?	18µM*	?	79µM*	?	.
COCCN1C(=O)c2[nH]nc(-c3ccccc3O)c2C1c1ccc(Cl)c(Cl)c1 (configuration not stated)	-19%	-2%	-4%	1%	15%	.
Cc1c(Cl)cccc1NC(=O)CCS(=O)(=O)c1ccc(Br)s1	-7%	50µM*	20%	-16%	?	.
CCC(=O)N1CCc2cc(CNC(=O)Nc3cc(Cl)ccc3C(=O)OC)ccc21	-12%	1%	-3%	-28%	-9%[60.1 µM]	.
O=C(CN1C(=O)C2(SCC(=O)N2c2cccc(Cl)c2)c2ccccc21)NCCc1ccccc1 (configuration not stated)	-9%	-23%	-2%	-14%	-12%	.
Cc1ccc(CSC2=Nc3ccccc3C3=NC(CC(=O)NCc4ccco4)C(=O)N23)cc1 (configuration not stated)	?	25µM*	-13%	?	?	-20%
CCOC(=O)C1=C[C@@]2(CC)CCCN3CCc4c(n1c1ccccc41)C32 (some centres not stated)	.	.	.	.	-11%[60.1 µM]	.
O=C(COC(=O)c1ccc([N+](=O)[O-])s1)NCc1ccccc1	?	13µM*	?	?	-22%	-1%

Screens from PubChem.
